GRIN3A LBD mod: modulators (binders) of human NR3A ligand-binding domain; Tm shift relative to glycine control, % at 25 µM; AID 1259313; NR3A LBD differential scanning fluorimetry, Tm shift; 0% = protein alone, 100% = glycine-bound protein; 2.5% of 340,000 active;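 active = melting temperature shift of at least 10% of the positive control shift, at one fixed dose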
TPT1 inh: blocks Candida albicans tRNA 2'-phosphotransferase. recombinant caTPT1, FP RNA substrate dephosphorylation. inhibition, % at 5 µM. 0.81% of 300,000 active. AID 1962;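 active = inhibition above the mean of all tested compounds plus 3 SD, set per screening campaign, cut at about 24% in these data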;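 also: plate controls were DMSO alone for no effect and ferristatin control at 100 nM for full effect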
dFosB act-1: mouse delta FosB homodimer activation; P13346; purified delta FosB, TAMRA-CDK5 oligo fluorescence polarization; percent of positive-control signal above neutral wells; activation, % at 25 µM; 0.99% of 340,000 active;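 active = mean activation above about 17%, with every replicate also reaching it, limit read from the data, passing the limit was not always enough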
Target sequence (P13346 whole entry, looked up): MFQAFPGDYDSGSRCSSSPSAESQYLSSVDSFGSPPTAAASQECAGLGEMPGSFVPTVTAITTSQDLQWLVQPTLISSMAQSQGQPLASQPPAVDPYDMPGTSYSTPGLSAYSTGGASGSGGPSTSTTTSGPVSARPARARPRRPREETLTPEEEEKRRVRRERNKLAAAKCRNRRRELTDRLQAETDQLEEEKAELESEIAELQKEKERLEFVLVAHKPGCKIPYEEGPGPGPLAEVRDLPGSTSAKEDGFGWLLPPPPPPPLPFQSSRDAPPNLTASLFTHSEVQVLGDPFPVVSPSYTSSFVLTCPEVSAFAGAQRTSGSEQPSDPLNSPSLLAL
Rpn11 block: Rpn11 (human) deubiquitinase inhibition; inhibition, % at 20 µM; human 26S proteasome, Ub4-pepOG fluorescence polarization; 20S core pre-blocked with epoxomicin; AID 588493; 0.59% of 360,000 active;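 active = inhibition at 20 µM, scaled to each plate's controls, above about 33%, limit read from the data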
EBNA-1 inh: blocks EBNA-1 binding to DNA; EBNA-1 DNA binding, fluorescence polarization; inhibition, % at 14.8 µM; 0.34% of 300,000 active; AID 1950; in the data active = inhibition above about 28%
ZTA counter: blocks Epstein-Barr virus ZTA, an EBNA-1 counter-screen; P03206; ZTA-DNA binding, fluorescence polarization; inhibition, % at 11 µM; 0.15% of 320,000 active; AID 2234; in the data active = inhibition above about 33%
Target sequence (P03206 whole entry, looked up): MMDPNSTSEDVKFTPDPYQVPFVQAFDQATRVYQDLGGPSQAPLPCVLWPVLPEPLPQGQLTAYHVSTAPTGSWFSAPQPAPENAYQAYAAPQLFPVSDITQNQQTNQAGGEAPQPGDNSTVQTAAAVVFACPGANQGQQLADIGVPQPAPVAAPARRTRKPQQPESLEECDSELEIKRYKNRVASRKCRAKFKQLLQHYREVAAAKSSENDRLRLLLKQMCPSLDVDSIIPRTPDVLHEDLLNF
EBNA-1 inh conf: EBNA-1 (EBV) inhibition, confirmation | inhibition, % at 14.8 µM | shares compounds with EBNA-1 inh | Recombinant EBNA-1 DBD, Cy5-DNA fluorescence polarization | 35% of 830 active;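 active = mean inhibition across replicates above a set limit taken from the earlier primary screen, cut at about 28% in these data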;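 also: plate controls were EBNA-1 protein with DMSO for no effect and wells lacking EBNA-1 for full effect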
ZTA DNA inh trip: blocks Epstein-Barr virus ZTA in triplicate, EBNA-1 counter-screen; shares compounds with EBNA-1 inh; Zta-ZRE DNA binding, Cy5 fluorescence polarization; inhibition, % at 11.1 µM; 830 tested, under 10 active;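 active = mean inhibition over triplicates above a set limit taken from the primary EBNA-1 screen, cut at about 37% in these data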;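 also: purified full length Zta protein with Cy5 labeled ZRE DNA probe; 0% = Zta with DMSO and 100% = wells lacking Zta protein; inhibitors lower polarization by freeing the labeled DNA probe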
dFosB act-2: delta FosB (mouse) homodimer activation | shares compounds with dFosB act-1 | purified delta FosB, TAMRA-CDK5 oligo fluorescence polarization; normalised: neutral wells 0, positive control 100 | activation, % at 24.9 µM | 2,400 tested, under 10 active;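 active = highest replicate activation at or above 34% and every replicate reaching that threshold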;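 also: higher polarization means more probe DNA bound by delta FosB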
The depositor's hits bear a star; · = not tested or not shown. Most compounds without a hit are left out; they make up all but 4.5% or so of the library.

SMILES | GRIN3A LBD mod | TPT1 inh | dFosB act-1 | Rpn11 block | EBNA-1 inh | ZTA counter | EBNA-1 inh conf | ZTA DNA inh trip | dFosB act-2
Cc1cc(NC(=O)CSc2nc3ccccc3c(=O)n2Cc2ccc(F)cc2)no1 | -11 | 3 | 42* | 3 | 57* | -2 | 23 | 14 | 5
COc1cc(NC(=O)c2ccccc2)c(OC)cc1NC(=O)Cc1ccc(Br)cc1 | -1 | -2 | 21* | -2 | 36* | 8 | 50* | 1 | 8
COc1ccc2oc(C(=O)OCC(=O)Nc3ccc(NC(C)=O)cc3)c(C)c2c1 | 0 | 3 | 36* | 9 | 120* | 8 | 167* | -9 | -8
Cc1nnc(NC(=O)Cn2nc(C)c3ccccc3c2=O)s1 | -2 | -6 | 3 | -3 | -7 | 7 | · | · | ·
Cc1ccccc1OCc1nnc(SCC(=O)Nc2ccc3nc(SCC(=O)Nc4ccccc4)sc3c2)n1C | 17* | -2 | 20* | 9 | 44* | -16 | 43* | 12 | 2
O=C(Cn1nnc(-c2ccc(CN3CCOCC3)cc2)n1)Nc1nc(-c2ccccc2)cs1 | 4 | 0 | 25* | 0 | 48* | -2 | 5 | 7 | -4
Cc1ccc(S(=O)(=O)NC(=O)NC2=NC(C)(C)N(c3ccc(Cl)c(Cl)c3)C(N)=N2)cc1 | · | · | · | 4 | · | · | · | · | ·
O=C(CNC(=O)c1ccc(N2C(=O)c3ccccc3C2=O)cc1)OCC(=O)c1ccc(Cl)cc1 | -6 | 1 | 113* | -1 | 36* | 6 | 15 | 9 | 5
COc1cccc(-c2ncc3ccccc3c2COC(=O)N2CCCCC2)c1 | -1 | · | 1 | -1 | · | 1 | · | · | ·
NC(=O)c1ccc(NC(=O)COC(=O)/C=C/c2ccc3c(c2)OCO3)cc1 | -2 | 1 | 24* | 0 | 32* | 15 | 2 | -9 | 2
O=C(O)CN1C(=O)/C(=C\c2cccc(OCc3ccc(F)cc3)c2)SC1=S | 9 | · | -3 | 1 | · | · | · | · | ·
Cc1cccc(NC(=O)/C(C#N)=C/c2cn(CC(=O)NCc3ccco3)c3ccccc23)c1C | -5 | 1 | 37* | 1 | 35* | 1 | 30* | -1 | 0
NS(=O)(=O)c1ccc(NC(=O)/C=C/c2cn(-c3ccccc3)nc2-c2cccc(Cl)c2)cc1 | 31* | 3 | 142* | 11 | 30* | 5 | 39* | 9 | 2
CCOC(=O)c1c(-c2ccccc2)csc1NC(=O)/C(C#N)=C/c1ccc(OC)c(OC)c1 | -1 | 6 | -5 | 28 | -5 | 2 | · | · | ·
O=C(NCCc1ccc(Cl)cc1)C1CCC(CNc2nc(=S)[nH]c3ccccc23)CC1 (stereo not given) | 5 | 3 | 72* | -6 | 30* | 5 | 32* | 0 | 6
COc1ccc(CCn2c(SCC(=O)Nc3cc(C)on3)nc3ccccc3c2=O)cc1OC | 6 | 0 | -11 | 8 | 8 | 1 | · | · | ·
CCOc1ccccc1CNC(=O)c1ccc2c(c1)N(CC)CCS2 | -3 | 1 | -10 | 9 | -2 | -9 | · | · | ·
Cc1ccc(C(=O)Nc2nc3c(s2)CCCC3)o1 | 0 | -3 | -5 | 1 | -1 | -14 | · | · | ·
O=C(NCCC1=CCCCC1)C1CCC(CNc2nc(=S)[nH]c3ccccc23)CC1 (stereo not given) | -2 | 2 | 23* | 1 | 32* | 8 | 24 | -4 | 2
O=C(Cn1cncn1)NCCCc1ccccc1 | -1 | -5 | 3 | -3 | 0 | -4 | · | · | ·
Cc1ccc(S(=O)(=O)N(C)C)cc1NC(=O)COC(=O)CCC1CCCC1 | -1 | -1 | -7 | 0 | -10 | -12 | · | · | ·
Cc1cccc(OCCNc2ncccc2[N+](=O)[O-])c1 | · | · | · | -5 | · | · | · | · | ·
O=c1[nH]c(C(Cl)(Cl)Cl)nc2ccc3ccccc3c12 | 0 | -3 | -1 | 4 | -5 | -9 | · | · | ·
COc1ccc2oc(C(=O)OCC(=O)Nc3cc(S(=O)(=O)N4CCOCC4)ccc3C)c(C)c2c1 | · | 3 | 38* | -2 | 62* | 4 | 107* | 0 | 3
N#CC1=C(SCC(=O)NC2CC2)NC(=O)C(C#N)C12CCCCC2 (stereo not given) | 0 | -2 | -1 | -1 | 2 | 16 | · | · | ·
SMILES | GRIN3A LBD mod | TPT1 inh | dFosB act-1 | Rpn11 block | EBNA-1 inh | ZTA counter | EBNA-1 inh conf | ZTA DNA inh trip | dFosB act-2
O=C(N/N=C/c1ccc(F)cc1)c1cc(-c2ccc3c(c2)OCO3)n[nH]1 | 29* | -2 | 29* | 25 | 32* | -2 | 16 | 4 | -2
CCn1c(SCC(=O)Nc2ccc(C(C)=O)cc2)nc2c([nH]c3ccccc32)c1=O | 14* | -1 | 33* | 1 | 39* | -5 | -6 | 3 | 3
O=C(COc1ccc2c(c1)OCO2)Nc1ccc2c(c1)oc1ccccc12 | 5 | 1 | 81* | 0 | 71* | 6 | 11 | 15 | 3
CC(CC(=O)Nc1ccc2c(c1)c(=O)n(C)n2-c1ccccc1F)c1ccccc1 (stereo not given) | · | · | · | 0 | · | · | · | · | ·
CCOc1ncccc1C(=O)N(C)CC(=O)Nc1ccc(C)cc1 | 0 | -1 | 3 | -3 | -4 | -21 | · | · | ·
CC(=O)c1ccc(N/C=C\C(=O)c2ccc(C)cc2)cc1 | -8 | 6 | 1 | 0 | -14 | 6 | · | · | ·
CN(c1ccccc1)S(=O)(=O)c1ccc(C(=O)N2CCCC(C(F)(F)F)C2)cc1 (stereo not given) | -3 | 0 | -14 | 0 | -7 | -4 | · | · | ·
COc1ccccc1/C=C/C=N/Nc1cccc(C(=O)O)c1 | 8 | 2 | -4 | 2 | -10 | 12 | · | · | ·
Cc1csc(NC(=O)COc2ccc3c(C)cc(=O)oc3c2)n1 | 0 | 0 | 54* | 11 | 44* | 15 | 47* | 10 | 4
O=C(NCc1csc(-c2cccs2)n1)Nc1cccc(Cl)c1 | 9 | -2 | 66* | 3 | 28* | 8 | 23 | 4 | 6
CCOc1cc(/C=N/NC(=O)N/N=C/c2ccc(O)c(OCC)c2)ccc1O | 4 | -1 | · | · | -7 | 2 | · | · | ·
NC(=O)c1nn(-c2ccccc2)nc1NC(=O)Cn1nnc(-c2ccccc2)n1 | 0 | -2 | 22* | -6 | 46* | 1 | 24 | 2 | 4
COc1ccc(-c2csc(/C(C#N)=C\c3ccc(O)c([N+](=O)[O-])c3)n2)cc1OC | -4 | 2 | -13 | 17 | 4 | 3 | · | · | ·
